Where “and” joins values, the source holds several entries; their conditions need not be identical. Equal values may be shown once. About 83,000 compounds went through this panel and 20% of them were active in at least one assay; those are over-represented in the sample as a whole.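 Cells were grown in 96-well plates and exposed to the test compound at a single concentration for 48 hours; results are reported as percent growth, with values below 10 considered active.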
Key:
Assay in all cases: NCI-60 one-dose screen, 48 h (100 = growth as untreated, 0 = no growth, -100 = all killed)
Details in all cases: 10 µM unless noted
NCI-H23 lung = test system: NCI-H23 lung
NCI-H226 lung = test system: NCI-H226 lung
NCI-H322M lung = test system: NCI-H322M lung
HOP-62 NSCLC = test system: HOP-62 NSCLC
NCI-H460 lung = test system: NCI-H460 lung
HOP-92 NSCLC = test system: HOP-92 NSCLC
NCI-H522 lung = test system: NCI-H522 lung
786-0 renal = test system: 786-0 renal
COLO 205 colon = test system: COLO 205 colon
DU-145 prostate = test system: DU-145 prostate
K-562 leukemia = test system: K-562 leukemia
MALME-3M melanoma = test system: MALME-3M melanoma
MDA-MB-231 breast = test system: MDA-MB-231 breast
RXF 393 renal = test system: RXF 393 renal
SF-268 CNS = test system: SF-268 CNS
SF-295 CNS = test system: SF-295 CNS
SF-539 CNS = test system: SF-539 CNS
UACC-257 melanoma = test system: UACC-257 melanoma
M14 melanoma = test system: M14 melanoma
A549/ATCC NSCLC = test system: A549/ATCC NSCLC

Measured: growth

Nc1ccc(Cl)c(S(=O)(=O)O)c1
inactive: NCI-H23 lung 97% | NCI-H226 lung 97.1% | NCI-H322M lung 89.2% | HOP-62 NSCLC 100% | NCI-H460 lung 105% | HOP-92 NSCLC 106% | NCI-H522 lung 99.1% | 786-0 renal 104% | COLO 205 colon 111% | DU-145 prostate 105% | K-562 leukemia 104% | MALME-3M melanoma 112% | MDA-MB-231 breast 111% | RXF 393 renal 95.1% | SF-268 CNS 102% | SF-295 CNS 112% | SF-539 CNS 94.3% | UACC-257 melanoma 98.8% | M14 melanoma 98.9%

CCC(=O)Oc1ccc(OCc2ccccc2)cc1
inactive: NCI-H23 lung 85.5% and 83.8% | NCI-H226 lung 104% and 103% | NCI-H322M lung 120% and 92.3% | HOP-62 NSCLC 107% and 94.8% | NCI-H460 lung 99.4% and 93.7% | HOP-92 NSCLC 89.1% | NCI-H522 lung 88.3% and 77% | 786-0 renal 81.5% and 79.6% | COLO 205 colon 124% and 113% | DU-145 prostate 96.9% and 88.9% | K-562 leukemia 86% and 88.4% | MALME-3M melanoma 107% and 86.6% | MDA-MB-231 breast 60.1% and 68.4% | RXF 393 renal 94% and 100% | SF-268 CNS 75% and 85.5% | SF-295 CNS 95.4% and 75.9% | SF-539 CNS 56.2% and 65.3% | UACC-257 melanoma 130% and 108% | M14 melanoma 101% and 77.3%

O=C(O)C1CSCN1 (configuration not stated)
inactive: NCI-H23 lung 113% and 101% | NCI-H226 lung 113% and 98.5% | NCI-H322M lung 93.9% and 74.4% | HOP-62 NSCLC 99.8% and 96.2% | NCI-H460 lung 125% and 103% | NCI-H522 lung 99.7% and 96.1% | A549/ATCC NSCLC 97.7% and 111% | 786-0 renal 90.2% and 101% | COLO 205 colon 103% and 104% | DU-145 prostate 116% and 127% | K-562 leukemia 93.5% and 95.2% | MALME-3M melanoma 94.1% | MDA-MB-231 breast 107% and 112% | RXF 393 renal 123% | SF-268 CNS 117% and 104% | SF-295 CNS 104% and 108% | SF-539 CNS 121% and 93.4% | UACC-257 melanoma 106% and 91.6% | M14 melanoma 108% and 99.8%

O=P(O)(O)OC1C(OP(=O)(O)O)C(OP(=O)(O)O)C(OP(=O)(O)O)C(OP(=O)(O)O)C1OP(=O)(O)O.[Cu+2] (configuration not stated)
inactive: NCI-H23 lung 93.3% | NCI-H226 lung 98.8% | NCI-H322M lung 106% | HOP-62 NSCLC 114% | NCI-H460 lung 84.2% | HOP-92 NSCLC 106% | NCI-H522 lung 101% | 786-0 renal 114% | COLO 205 colon 111% | DU-145 prostate 104% | K-562 leukemia 94.7% | MALME-3M melanoma 93.4% | MDA-MB-231 breast 80.7% | RXF 393 renal 125% | SF-268 CNS 125% | SF-295 CNS 91% | SF-539 CNS 72% | UACC-257 melanoma 80.2% | M14 melanoma 102%

CC(C)(C)OC(=O)NCCc1ccc(N)cc1
inactive: NCI-H23 lung 104% | NCI-H226 lung 94.9% | NCI-H322M lung 103% | HOP-62 NSCLC 96.1% | NCI-H460 lung 97.4% | HOP-92 NSCLC 88.4% | NCI-H522 lung 83.5% | 786-0 renal 100% | COLO 205 colon 110% | DU-145 prostate 103% | K-562 leukemia 101% | MALME-3M melanoma 95.8% | MDA-MB-231 breast 85.6% | RXF 393 renal 115% | SF-268 CNS 96.3% | SF-295 CNS 99.2% | SF-539 CNS 107% | UACC-257 melanoma 98.2% | M14 melanoma 104%

CCOC(=O)c1ccc(C(=N)N)cc1
inactive: NCI-H23 lung 99% | NCI-H226 lung 106% | NCI-H322M lung 117% | HOP-62 NSCLC 108% | NCI-H460 lung 103% | HOP-92 NSCLC 80.2% | NCI-H522 lung 102% | 786-0 renal 106% | COLO 205 colon 114% | DU-145 prostate 106% | K-562 leukemia 101% | MALME-3M melanoma 108% | MDA-MB-231 breast 120% | RXF 393 renal 95.4% | SF-268 CNS 104% | SF-295 CNS 101% | SF-539 CNS 105% | UACC-257 melanoma 96.8%

CS(=O)(=O)c1nsc(N)n1
inactive: NCI-H23 lung 94.7% | NCI-H226 lung 99.2% | NCI-H322M lung 98.4% | HOP-62 NSCLC 89.5% | NCI-H460 lung 106% | HOP-92 NSCLC 111% | NCI-H522 lung 91.1% | 786-0 renal 106% | COLO 205 colon 103% | DU-145 prostate 109% | K-562 leukemia 98.7% | MALME-3M melanoma 101% | MDA-MB-231 breast 106% | RXF 393 renal 108% | SF-268 CNS 100% | SF-295 CNS 104% | SF-539 CNS 102% | UACC-257 melanoma 84.9% | M14 melanoma 104%

Reference: PubChem BioAssay (NCI)
